Test results reported in the OligoGym collection.
Also: reference of the scale not given here.

These sequences were tested against HLA-DRA (assay: pooled miR-30 sensor sort-seq; sequence = guide strand). Conditions: shRNA.
TTGGTGATCGGAGTATAGTTGG was tested, and the sensor-assay potency score (higher = more potent) was -0.222. For AGACTGTCTCTGACACTCCTGT, the sensor-assay potency score (higher = more potent) was -1.07. AAGTCAAACATAAACTCGCCTG gave a sensor-assay potency score (higher = more potent) of -0.837. TTCGTGAGCACAGTTACCTCTG showed a sensor-assay potency score (higher = more potent) of 0.227. TCAAACATAAACTCGCCTGATT was tested, and the sensor-assay potency score (higher = more potent) was -0.205.

These sequences were tested against HMGB2 in the same assay as above. Conditions: shRNA.
TTTAGGAGCATTGGGGTCCTTT gave a sensor-assay potency score (higher = more potent) of -0.857. TTTGCAGACATGGTCTTCCATC gave a sensor-assay potency score (higher = more potent) of -0.617. With TTCTTCTTCTTTGAGCCTGTTG the sensor-assay potency score (higher = more potent) was -0.484. With TTCTTCTTGTGCTCTTCCCGGC the sensor-assay potency score (higher = more potent) was -0.526. TTTAGCTTAGCTGCTTTCTGTT was tested, and the sensor-assay potency score (higher = more potent) was -0.377. TTTAGGAACATTCAACATCAGA showed a sensor-assay potency score (higher = more potent) of -0.879. Sequence TTTCTTCTTGTGCTCTTCCCGG has a sensor-assay potency score (higher = more potent) of -1.12. For TTCTGGTTCGTTCTTCTTCTTT, the sensor-assay potency score (higher = more potent) was -0.774. In the case of TTCAAACTTCGACTTCTCCTTT, the sensor-assay potency score (higher = more potent) is reported as 0.655. TTAGCTTAGCTGCTTTCTGTTC gave a sensor-assay potency score (higher = more potent) of -0.873. TATCTTTGGCTGACTGCTCAGA showed a sensor-assay potency score (higher = more potent) of -0.772.

These sequences were tested against HMGN1 in the same assay as above. Conditions: shRNA.
For TTATCCTTCGCTGCTGCCTTTT, the sensor-assay potency score (higher = more potent) was -1.55. For TAAGTCTTCTTTAGTTTCTTGG, the sensor-assay potency score (higher = more potent) was 0.158. TTTAGCTGACAACCGCGCCGAT gave a sensor-assay potency score (higher = more potent) of -0.654. In the case of TTTAGTTTCTTGGTTAGCCACT, the sensor-assay potency score (higher = more potent) is reported as -0.724. Sequence TTCGCTTCCACTTTTGCAGGAG has a sensor-assay potency score (higher = more potent) of 0.413. TACCAAAAAATAAACAACCAGC was tested, and the sensor-assay potency score (higher = more potent) was -1.01. TTCTTGGTTAGCCACTTCGGCC showed a sensor-assay potency score (higher = more potent) of -1.77. Sequence AAGATTTATCCTTCGCTGCTGC has a sensor-assay potency score (higher = more potent) of -0.0749. With TTGATAAAAATATTCCTCTGGA the sensor-assay potency score (higher = more potent) was 0.157. Work on TTAGCTGACAACCGCGCCGATC yielded a sensor-assay potency score (higher = more potent) of -1.18. TAGGATATAAAAACTAACCCCC was tested, and the sensor-assay potency score (higher = more potent) was -0.107. Work on TTGGTTAGCCACTTCGGCCTGT yielded a sensor-assay potency score (higher = more potent) of 0.684.

Each sequence was assayed against HMOX1 in the same assay as above. Conditions: shRNA.
TTGAACTTGGTGGCACTGGCAA showed a sensor-assay potency score (higher = more potent) of -0.865. Work on TAGAGCTGCTTGAACTTGGTGG yielded a sensor-assay potency score (higher = more potent) of 0.136. In the case of TAGGGGATGACCTCCTGCCAGC, the sensor-assay potency score (higher = more potent) is reported as -1.69. For TCTTCTATCACCCTCTGCCTGA, the sensor-assay potency score (higher = more potent) was -0.665. In the case of TATAAAAACAACAGAACACAAC, the sensor-assay potency score (higher = more potent) is reported as -1.08. For TCTTCTGGGAAGTAGACAGGGG, the sensor-assay potency score (higher = more potent) was -0.217. TTGAGCAGGAACGCAGTCTTGG showed a sensor-assay potency score (higher = more potent) of -0.286. In the case of AAACACAAGACACAACATCTTT, the sensor-assay potency score (higher = more potent) is reported as -0.747. For TACAGCAACTGTCGCCACCAGA, the sensor-assay potency score (higher = more potent) was -0.902. Work on TCATGAACTCAGCATTCTCTGC yielded a sensor-assay potency score (higher = more potent) of -0.85. For TTGCACTTTGTTGCTGGCCCGC, the sensor-assay potency score (higher = more potent) was -1.2. In the case of TTGCGGTGCAGCTCTTCTGGGA, the sensor-assay potency score (higher = more potent) is reported as -0.856.
